Values joined by “and” are separate entries in the source; they are usually repeats but may differ in a detail not shown here. Equal entries are not always repeated. For some of these results: Results with a measured potency or affinity are listed apart. Inconclusive results are not listed. Active and inactive are the calls of the source. Unless noted, no rule for the calls is given here.

Our source for the composite z-score, z-score and outcome values is PubChem BioAssay.

Assay [1] has as its system XIP peptide (Xip251-270) binding. Nature of the assay: small-molecule binders of XIP peptide, primary screen, biochemical, small-molecule microarray, fluorescence 635/667 nm, 0.1 µg/mL protein (AID 1182). Conditions: fluorescent protein binding, 635 nm; higher = more signal, called active from +8 up or from −8 down unless noted.
A further assay relates to XIP peptide (Xip251-270). Nature of the assay: small-molecule binders of XIP peptide, primary screen, biochemical, small-molecule microarray, fluorescence 635/667 nm, 0.5 µg/mL protein (AID 1183). Conditions: small-molecule microarray binding, fluorescence 635 nm; higher = more signal.
A short description of assay [2]: Plasmodium falciparum growth inhibition, primary screen, strain 3D7, DAPI fluorescence, 100 nL (AID 1184).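 Also: parasites grown inside human red blood cells in medium with human serum.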 Conditions: P. falciparum 3D7 growth, 3 d, higher = more signal.
Assay [3] deals with Homeobox protein Hox-A13 (Mus musculus) (UniProt Q62424). Briefly: inhibitors of HoxA13-DNA binding, primary screen, biochemical, fluorescence polarization, labeled oligonucleotide (AID 1185). Conditions: 15 min; higher = more signal, called active from +8 up or from −8 down unless noted.
Assay [4] in a line: inhibitors of hydroxyurea-induced Chk1 phosphorylation, primary screen, imaging, HeLa, phospho-Chk1 antibody, percent positive cells (AID 1186). Conditions: hydroxyurea-induced phospho-Chk1 immunofluorescence imaging, higher = more signal.
Assay [5] in a line: inhibitors of hydroxyurea-induced Chk1 phosphorylation, primary screen, imaging, HeLa, phospho-Chk1 nuclear intensity (AID 1187). Conditions: hydroxyurea-induced phospho-Chk1 immunofluorescence imaging, higher = more signal.
Assay [6] addresses Adenosylmethionine-8-amino-7-oxononanoate aminotransferase (Mycobacterium tuberculosis (strain ATCC 25618 / H37Rv)) (UniProt P9WQ81). Briefly: inhibition of purified M. tuberculosis BioA – biochemical, plate reader, cherry-pick samples, dose response (AID 651683).
Assay [7] is described as follows: Cryptococcus neoformans growth inhibition, dose response, Alamar Blue, cherry-picks (AID 686998;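 active = falling signal with fitted half-maximal potency no higher than twice the top valid tested dose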).
A short description of assay [8]: HepG2 cell cytotoxicity, dose response, cytotoxicity control, cherry-picks, set 2 (AID 687002;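 active = a dose-response fit showing signal loss, with half-maximal concentration no higher than twice the top tested dose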).
A short description of assay [9]: inducers of Cryptococcus neoformans cell lysis, dose response, AK release luminescence, cherry-picks (AID 687000;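 active = fitted dose curve reaches 40% lysis signal rise at or below the highest valid concentration tested for that sample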;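 also: luminescent detection of adenylate kinase leaking from lysed yeast; 0% = median neutral control signal and 100% = double that signal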).

Sequence of Homeobox protein Hox-A13 (Mus musculus) (Q62424 whole entry, looked up): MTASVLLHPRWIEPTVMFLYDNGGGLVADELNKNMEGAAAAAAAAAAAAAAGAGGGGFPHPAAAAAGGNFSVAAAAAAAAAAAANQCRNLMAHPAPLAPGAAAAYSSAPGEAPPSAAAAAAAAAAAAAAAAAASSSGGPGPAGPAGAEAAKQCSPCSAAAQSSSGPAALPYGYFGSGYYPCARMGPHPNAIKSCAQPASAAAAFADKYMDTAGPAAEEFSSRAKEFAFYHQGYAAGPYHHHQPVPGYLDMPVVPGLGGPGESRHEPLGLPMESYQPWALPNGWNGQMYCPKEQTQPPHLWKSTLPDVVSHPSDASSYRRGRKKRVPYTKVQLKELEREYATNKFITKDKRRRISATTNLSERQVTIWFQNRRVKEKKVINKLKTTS
Sequence of Adenosylmethionine-8-amino-7-oxononanoate aminotransferase (Mycobacterium tuberculosis (strain ATCC 25618 / H37Rv)) (P9WQ81 whole entry, looked up): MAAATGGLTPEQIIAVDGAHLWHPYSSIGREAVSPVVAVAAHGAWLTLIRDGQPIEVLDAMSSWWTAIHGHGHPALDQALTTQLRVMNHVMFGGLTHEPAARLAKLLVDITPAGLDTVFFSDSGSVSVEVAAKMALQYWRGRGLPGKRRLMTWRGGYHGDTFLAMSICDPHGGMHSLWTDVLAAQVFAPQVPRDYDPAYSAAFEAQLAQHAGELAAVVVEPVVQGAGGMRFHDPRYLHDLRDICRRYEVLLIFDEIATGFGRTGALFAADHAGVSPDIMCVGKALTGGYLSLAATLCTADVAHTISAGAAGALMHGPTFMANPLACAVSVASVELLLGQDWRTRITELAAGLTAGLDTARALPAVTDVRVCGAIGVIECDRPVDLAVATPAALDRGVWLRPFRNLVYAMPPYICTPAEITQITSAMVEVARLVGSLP

On to `C=C(CC1(C(C)NP(=O)(c2ccccc2)c2ccccc2)CC1)c1ccccc1` (configuration not stated), for which the composite z-score was -0.131 (inactive) in [1] and 0.858 with XIP peptide (Xip251-270). For the same compound, the z-score in assay [2] is -1.1; in assay [3] it was -5.49 (inactive); in assay [4] it was 0.137 (inactive); in assay [5] it was 0.321 (inactive).

For the compound `COc1cc2c(cc1O)C(C)N(C)CC2` (configuration not stated), the composite z-score is -0.191 (inactive) in [1] and 0.229 in the assay with XIP peptide (Xip251-270). In addition, the z-score is -0.563 in assay [2], -0.569 (inactive) in assay [3], -0.0732 (inactive) in [4] and 0.363 (inactive) in assay [5].

As to `CN1CCc2nc(CO)c(CO)cc2C1`, the composite z-score was -0.102 (inactive) in assay [1] and -0.446 in the assay with XIP peptide (Xip251-270). Further, the z-score was -0.221 in assay [2] and -0.184 (inactive) in assay [3].

Turning to `CCCc1cc2c(n1Cc1ccc(C)cc1)C(C)C1CN(C(=O)c3ccccc3)C(C)(C(=O)OC)C21` (configuration not stated), the composite z-score in [1] was 0.707 (inactive); in the assay on XIP peptide (Xip251-270), 0.73. For the same compound, the z-score in assay [2] is -0.0901; in [3] it was -2.8 (inactive); in [4] it was -0.364 (inactive); in [5], 0.0089 (inactive).

For the compound `c1ccc(-c2cc3c(nc2-c2ccccc2)CCNC3)cc1`, the composite z-score in assay [1] is 0.236 (inactive); in the assay with XIP peptide (Xip251-270) it was 0.0762. The z-score in [2] is -0.295; in assay [3] it was -0.372 (inactive).

For the compound `CC1N(P(=O)(c2ccccc2)c2ccccc2)CC(O)(c2ccccc2)CC12CC2` (configuration not stated), the composite z-score is 0.51 (inactive) and -0.0366 (inactive) in assay [1]; 0.547 and 0.382 with XIP peptide (Xip251-270). Further, the z-score in assay [2] was 0.2 and -0.527; in [3], -3.23 (inactive) and -3.55 (inactive); in [4] it was 0.694 (inactive) and 0.475 (inactive); in [5] it was 0.608 (inactive) and 0.341 (inactive).

As for `OCc1ccc(C2=CC(c3cccs3)N(Cc3cccc(OC(F)(F)F)c3)CC2)cc1` (configuration not stated), the composite z-score was 0.209 (inactive) in assay [1] and -0.0913 in the assay with XIP peptide (Xip251-270). Further, the z-score is -3.09 in assay [2], -1.91 (inactive) in assay [3], -0.308 (inactive) in [4] and -0.44 (inactive) in [5].

`C=C(CC1(CNP(=O)(c2ccccc2)c2ccccc2)CC1)c1ccccc1`: the composite z-score in [1] was 1.26 (inactive); in the assay with XIP peptide (Xip251-270), 0.651. The z-score in assay [2] is -0.176; in assay [3], -2.28 (inactive); in assay [4] it was -0.462 (inactive); in [5], -0.427 (inactive).

Regarding `N#Cc1ccc(-c2ccc3c(c2)[C@@H]2[C@@H](CCN2C(=O)c2ccc(F)cc2)[C@@H](CO)N3)cc1`, the result in assay [6] was inactive.

With `CCCc1cc2c(n1Cc1cccc(Cl)c1)C(C)C1CN(C(=O)c3ccccc3)C(C)(C(=O)OC)C21` (configuration not stated), the composite z-score in assay [1] was 1.12 (inactive); in the assay with XIP peptide (Xip251-270), -0.589. For the same compound, the z-score in assay [2] is -0.413; in [3], -5.79 (inactive); in [4], 0.251 (inactive); in [5], 0.861 (inactive).

As to `C[C@@H]1CN([C@@H](C)CO)C(=O)CCCn2nncc2CO[C@H]1CN(C)C(=O)Oc1cccc2ccccc12`, the result in [7] and in assay [8] was inactive.

As for `C[C@H]1CN([C@@H](C)CO)C(=O)CCCn2nncc2CO[C@H]1CN(C)C(=O)Oc1cccc2ccccc12`, the outcome in assay [7], in assay [9] and in [8] was inactive.

For the compound `CN1c2ccc(-c3cccc(F)c3)cc2[C@@H]2[C@@H](CCN2C(=O)c2ccncc2)[C@H]1CO`, in [6], the outcome was inactive.

`Cc1ccc(S(=O)(=O)N(C)C)cc1NC(=O)CSc1nncs1`: the call in assay [6] was inactive.

On to `CN1CCC(c2ccc(CO)cc2)=CC1c1cccs1` (configuration not stated), for which the results for the composite z-score (in assay [1]; in the assay on XIP peptide (Xip251-270)) were 0.219 (inactive) and 0.171, respectively. The z-score in [2] was -1.99; in assay [3], -4.11 (inactive); in assay [4], 0.126 (inactive); in assay [5], -0.0255 (inactive).

As for `O=C(c1ccncc1)N1CC[C@@H]2[C@@H](CO)Nc3ccc(Br)cc3[C@@H]21`, the compound was called inactive in assay [6].

As for `O=c1[nH]c(CN2CC=C(c3ccccc3)CC2)nc2cc(C(F)(F)F)ccc12`, the compound was called inactive in assay [9] and in [8].

Consider `O=C(O)CSc1ncnc2scc(-c3ccc(Br)cc3)c12`, for which the compound was classed as inactive in assay [6].

In the case of `CC(=O)OC1(C)CC(C)C(=O)C(C(O)CC2CC(=O)NC(=O)C2)C1` (configuration not stated), the outcome in assay [9] and in assay [8] was inactive.

As for `CC(Oc1cc2oc(=O)c3c(c2cc1Cl)CCC3)C(=O)NCc1cccnc1` (configuration not stated), the compound was classed as inactive in assay [6].

On to `O=P(c1ccccc1)(c1ccccc1)N1CC2(CC2)CC(O)(c2ccccc2)C1` (configuration not stated), for which the composite z-score in assay [1] was 0.115 (inactive); with XIP peptide (Xip251-270), 0.725. Further, the z-score in assay [2] is 0.45; in assay [3] it was -2.7 (inactive); in [4], 0.37 (inactive); in assay [5] it was 0.613 (inactive).

Consider `Cc1ccc(NCc2nnc(SCC(=O)N3CCc4ccccc43)n2C)cc1`, for which the result in [6] was inactive.

As to `O=C(CN1C(=O)/C(=C/c2cccc(Br)c2)SC1=S)Nc1cccnc1`, in assay [6], the outcome was inactive.

For `O=C(C[C@H]1C[C@H]2c3cc(NC(=O)c4cccnc4)ccc3O[C@H]2[C@H](CO)O1)NCc1ccccn1`, the result in [6] was inactive.

Regarding `CCOc1ccc(-n2c(SCC(N)=O)nc3c(c2=O)SCC3)cc1`, in assay [6], the compound was called inactive.

With `CC[C@H](C)[C@@H]1NC(=O)CNC(=O)c2csc(n2)[C@H](C(C)(C)O)OC(=O)C(C)(C)[C@H](CCCC(C)(Cl)Cl)OC(=O)c2csc1n2`, the outcome in assay [8] was inactive.

As for `CCCC=C(CCC)[C@@H](NP(=O)(c1ccccc1)c1ccccc1)c1ccccc1`, the composite z-score is 0.147 (inactive) in assay [1] and 0.158 in the assay on XIP peptide (Xip251-270). For the same compound, the z-score in assay [2] is -0.81; in [3], -1.64 (inactive); in assay [4], 0.17 (inactive); in assay [5], 0.404 (inactive).

`Nc1cc(C(=O)O)ccc1Nc1ccccc1`: in assay [6], the compound was classed as inactive.

With `Cc1c(OC(C)C(=O)NCC2CCC(C(=O)O)CC2)ccc2c1oc(=O)c1ccccc12` (configuration not stated), the compound was classed as inactive in [6].

For the compound `COC(=O)[C@@]1(Cc2ccccc2)[C@H]2c3cc(C(=O)N(C)C)n(C)c3C[C@H]2CN1C(=O)c1ccccc1`, the figures for the composite z-score (in assay [1]; in the assay with XIP peptide (Xip251-270)) were 0.0028 (inactive) and -0.0822, respectively. Further, the z-score in assay [2] was -0.731; in [3], -6.38 (inactive); in assay [4], -0.344 (inactive); in assay [5], -0.428 (inactive).

Consider `COc1ccccc1-c1cc(C(F)(F)F)nc(S(=O)(=O)CCCC(=O)O)n1`, for which the compound was classed as inactive in assay [6].
